Experimental data from ChEMBL document CHEMBL3988442, “University of Dundee, Small-Polar-MMV Screening Library” (2021).

The molecules below were run against Shiga toxin 2 (Escherichia coli O157:H7) (UniProt P09385+P09386) (assay: E. coli 0.157:H7 Shiga Toxin SOP - stx2 screening assay). Conditions: 30 µM.
Assay type: functional
Parameters: scale not given: direction of the effect not stated beside the values

Point of comparison: `O=C(CN1CCCC1Cn1cncn1)NCCOc1cccc(F)c1` (stereo not drawn), Percent Effect 18.7%. Against it:
- O=C(CCOc1ccc(Cl)cc1)N1CCN(c2cnccn2)CC1 — lower, -12.7%
- CC(=O)Nc1cccc(C(=O)Nc2cnc3n2CCCC3)c1 — lower, -9.23%
- Cn1cc(C2CCCN2Cc2csc(-c3ccsc3)n2)cn1 (stereo not drawn) — lower, -5.27%
- c1cnn(CC2CCCN2c2ncnc3sccc23)c1 (stereo not drawn) — higher, 26.3%
- CCCc1cc(C(=O)N2CCCC2c2cccnc2)[nH]n1 (stereo not drawn) — lower, 11.1%
- O=C(c1cn(-c2cc(N3CCOCC3)ncn2)cn1)N1CCSCC1 — lower, -38.5%
- CN(C)C(=O)[C@H]1C[C@@H]2CN(S(=O)(=O)Cc3ccccc3)C[C@H]1O2 — lower, -3.49%
